The campaign covered roughly 330,000 compounds. About 4,900 (1.5%) were called active.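 The calls were made as follows: active = inhibition above about 50% at the single test dose (limit read from the data); inactive = the rest.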 The list comes from a sample in which actives are over-represented; it also holds similar structures and randomly drawn compounds.
The compounds below were run against Sentrin-specific protease 7 (Homo sapiens) (UniProt Q9BQF6) (assay: blockers of human SENP7 peptidase activity – biochemical, luminescence, uHTS, primary screen (AID 434973;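 also: plate controls were DMSO with enzyme for no effect and no enzyme buffer wells for full effect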)). Conditions: recombinant SENP7, Z-RLRGG-aminoluciferin luminescence, 40 min; at 5 µM; stronger effect = higher value.

| SMILES | inhibition |
| --- | --- |
| Cc1ccc(S(=O)(=O)N2CCOCC2)cc1NC(=O)CSc1nnc(N)s1 | -5.72% (inactive) |
| CCCCC(CC)C(=O)Nc1ccc(Cl)cn1 (stereo not drawn) | -1.33% (inactive) |
| NC(=O)CSc1nnc(NC(=O)c2ccc3ccccc3c2)s1 | -4.32% (inactive) |
| O=c1[nH]c(CCl)nc2cc(-c3ccc(Cl)cc3)sc12 | 63.1% (active) |
| COC(=O)c1ccc(NCC(=O)c2ccccc2)cc1 | 86.1% (active) |
| S=c1[nH]c(-c2cccs2)cn1-c1ccccc1 | -0.786% (inactive) |
| O=C(/C=C/NCc1ccc(F)cc1)c1ccccc1 | 7.34% (inactive) |
| O=C(Nc1nc2ccccc2s1)c1ccc2c(c1)OCO2 | 97.1% (active) |
| O=C(CNCCC1=CCCCC1)Nc1ccccc1N1CCCCCC1 | -5.33% (inactive) |
| CCCn1c(=O)c2c(C(F)(F)F)cc(-c3cccs3)nc2n(CCC)c1=O | 3.7% (inactive) |
| CCN(CC)S(=O)(=O)c1ccc(N(C)Cc2ccc(C(F)(F)F)cc2)nc1 | -1.06% (inactive) |
| COc1ccccc1-n1c(-c2cc(-c3ccco3)[nH]n2)n[nH]c1=S | 2.77% (inactive) |
| Cc1ccc(C(=O)N(CC(=O)NC2CCCC2)c2ccc(F)cc2)s1 | -4.07% (inactive) |
| O=S(=O)(NCCCc1ccccc1)c1ccc(Br)cc1 | 5.53% (inactive) |
| Cc1cc(Nc2ccc(Br)cc2)nc2ccccc12 | 0.988% (inactive) |
| O=C(COC(=O)c1cccnc1Cl)NC(=O)NC1CCCCC1 | -2.4% (inactive) |
| Cc1ccnc(-n2sc3ccccc3c2=O)n1 | -5.5% (inactive) |
| Cc1ccc(-c2cn(S(=O)(=O)c3cccc([N+](=O)[O-])c3)nc2N)cc1 | 1.39% (inactive) |
| Cc1ccccc1NC(=O)C(C)OC(=O)CCC(=O)N(CC(C)C)c1c(N)n(CC(C)C)c(=O)[nH]c1=O (stereo not drawn) | 9.72% (inactive) |
| O=c1onc(-c2c(F)cccc2F)n1-c1ccccc1Cl | -2.38% (inactive) |
| O=C(O)c1cccc(N=NN2CCCCCC2)c1 | 77.8% (active) |

| SMILES | inhibition |
| --- | --- |
| Cc1nc2nc(C)c(NS(=O)(=O)c3ccc(C(C)(C)C)cc3)c(=O)n2[nH]1 | -0.191% (inactive) |
| COC(CNC(=O)c1ccc2c(c1)ncn2-c1cc(C)cc(C)c1)OC | -3.05% (inactive) |
| Cc1noc(C)c1COc1ccc(C(=O)NCCOc2ccccc2)cc1 | -6.96% (inactive) |
| CCN(CC)S(=O)(=O)c1ccc(N2CCOCC2)c(NC(=O)c2ccc(=O)n(C)n2)c1 | -0.97% (inactive) |
| O=[N+]([O-])c1cc(C(F)(F)F)ccc1NN=C1CCCC1 | 5.78% (inactive) |
| C=CCOc1ccc(/C=C/C(=O)OCC(=O)NC(C)c2ccc(F)cc2)cc1 (stereo not drawn) | -12.8% (inactive) |
| Cc1ccc(NC(=O)NC(=O)c2ccccc2)cc1F | 23.1% (inactive) |
| Cc1cc(=O)oc2c(C)c(OCC(=O)NCCc3ccc(S(N)(=O)=O)cc3)ccc12 | 7.75% (inactive) |
| CC(C)CCN1NC2(CCC(C)CC2)NC1=S (stereo not drawn) | -7.22% (inactive) |
| O=C(O)C1=CCCN(CCON=C(c2ccccc2)c2ccccc2)C1 | 1.76% (inactive) |
| Cc1ccc(S(=O)(=O)NC[C@H]2O[C@@H](n3cnc4c(N)ncnc43)[C@H](O)[C@@H]2O)s1 | 6.73% (inactive) |
| COC(=O)c1ccc(/C=C/c2c(-c3ccc(OC)cc3)sc3ccccc23)cc1 | 3.42% (inactive) |
| COc1cccc(C(=O)Nc2nc3ccc(S(C)(=O)=O)cc3s2)c1 | 91.1% (active) |
| Cn1nccc1NS(=O)(=O)c1ccc(F)cc1 | 4.62% (inactive) |
| O=C(CN1CCOC1=O)N1CCCC(Nc2ccc(F)c(F)c2)C1 (stereo not drawn) | 1.33% (inactive) |
| Cc1nc(-c2ccc([N+](=O)[O-])cc2)c(-c2ccccc2)o1 | -7.84% (inactive) |
| C(=N\Nc1ccc2ccccc2n1)/c1ccc2c(c1)OCO2 | 96.1% (active) |
| COc1ccc(C(CCN(Cc2ccc(OC)c(OC)c2)C(=O)CCl)c2ccccc2)cc1 (stereo not drawn) | -4.24% (inactive) |
| Cc1cnc(NC(=O)C2CCCC2)s1 | 0.0964% (inactive) |
| Cc1n[nH]c(=O)c2c(NC(=O)CSc3cc(Cl)ccc3Cl)oc(C)c12 | -0.542% (inactive) |
| O=C(Nc1ccccc1)c1ccc(NC(=O)c2cccs2)cc1 | 67.8% (active) |

| SMILES | inhibition |
| --- | --- |
| CNC(=S)Nc1ccc([N+](=O)[O-])cc1 | -6.08% (inactive) |
| CC(C)(C)SCCNC(=O)c1cccc([N+](=O)[O-])c1 | 0.866% (inactive) |
| Cc1ccnc(NC(=O)c2ccoc2C)c1 | 71.9% (active) |
| Cc1ccc(S(=O)(=O)Nc2nc3ccccc3nc2N2CCc3ccccc3C2)cc1 | 86.2% (active) |
| O=C(COC(=O)c1ccco1)NCc1ccc(Cl)cc1 | -0.452% (inactive) |
| CC(=O)C1C(c2ccc(Cl)cc2)c2c(n[nH]c2C)CC1(C)O (stereo not drawn) | -1.26% (inactive) |
| CCc1ccc(NC(=O)C(=O)NNC(=O)c2cccs2)cc1 | 51.4% (active) |
| COc1ccc(-c2csc(NC(=O)COC(=O)Cc3ccc(Cl)cc3Cl)n2)cc1 | 4.91% (inactive) |
| O=C(NCCCc1ccccc1)C1CCC(CNc2c(N3CCCCC3)c(=O)c2=O)CC1 (stereo not drawn) | 3.15% (inactive) |
| O=C(COC(=O)c1ccccn1)NNC(=O)c1ccc(Br)cc1 | 8.04% (inactive) |
| Cc1ccc(-n2[nH]c(C)c(/C=N/NC(=O)c3cccc([N+](=O)[O-])c3)c2=O)cc1C | -1.05% (inactive) |
| CC(=O)NC1C(Oc2ccc(C=O)cc2)OC(COC(C)=O)C(OC(C)=O)C1OC(C)=O (stereo not drawn) | 5.78% (inactive) |
| COc1ccc(CC(=O)OC(C)C(=O)Nc2ccc(S(N)(=O)=O)cc2)cc1 (stereo not drawn) | 0.778% (inactive) |
| CC1CC(C)CN(CCC(=O)Nc2ccc3c(c2)CCC3)C1 (stereo not drawn) | 5.5% (inactive) |
| C1=C(CCNc2ncnc3c2cnn3-c2ccccc2)CCCC1 | 56.6% (active) |
| O=C(OCC(=O)N1CCOCC1)c1ccc2ccccc2c1 | 4.44% (inactive) |
| Cc1cccc(NC(=O)CSCC(=O)Nc2nnc(C3CC3)s2)c1 | 4.12% (inactive) |
| CCCCC/C=C/C1=CC(=O)C[C@H](c2ccc(Cl)cc2)C1 | 2.82% (inactive) |
| CCCCCc1ccc(-c2cn(Cc3ccc4ccccc4c3)nn2)cc1 | -7.9% (inactive) |
| C=CCN(C(=O)Nc1ccc2c(c1)nc(C)n2C)c1ccccc1 | 5.72% (inactive) |
| CC12CN(Cc3ccccc3)CC(C)(CN(Cc3ccccc3)C1)C2=NO | -9.93% (inactive) |

— PubChem BioAssay AID434973 (Sanford-Burnham Center for Chemical Genomics, 2010)
